Results filed as inconclusive are left out. Active and inactive are the calls of the source. Cut-off read from the data, not from the text of the source, unless noted: active = inhibition above about 30%; inactive = the rest.
Key:
[1] = reducers of endogenous Her2 protein level, primary screen, SKBR3 breast tumor cells, AlphaScreen, ATP viability (AID 461;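 active = Her2 level under about 52% in both replicate screens, with viability over 70% of control, limit read from the data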;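 for Her2 level: lower value means less Her2 protein in the cells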;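 for viability: percent of carrier control wells set as 100% viability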); conditions: 18-24 h, measured here: SKBR3 viability, ATP luminescence, at 10 µM
[2] = molecular target: Receptor tyrosine-protein kinase erbB-2 (Homo sapiens) (UniProt P04626); assay: as above; conditions: 18-24 h, at 10 µM, stronger effect = lower value
Receptor tyrosine-protein kinase erbB-2 (Homo sapiens), sequence (P04626 whole entry, looked up): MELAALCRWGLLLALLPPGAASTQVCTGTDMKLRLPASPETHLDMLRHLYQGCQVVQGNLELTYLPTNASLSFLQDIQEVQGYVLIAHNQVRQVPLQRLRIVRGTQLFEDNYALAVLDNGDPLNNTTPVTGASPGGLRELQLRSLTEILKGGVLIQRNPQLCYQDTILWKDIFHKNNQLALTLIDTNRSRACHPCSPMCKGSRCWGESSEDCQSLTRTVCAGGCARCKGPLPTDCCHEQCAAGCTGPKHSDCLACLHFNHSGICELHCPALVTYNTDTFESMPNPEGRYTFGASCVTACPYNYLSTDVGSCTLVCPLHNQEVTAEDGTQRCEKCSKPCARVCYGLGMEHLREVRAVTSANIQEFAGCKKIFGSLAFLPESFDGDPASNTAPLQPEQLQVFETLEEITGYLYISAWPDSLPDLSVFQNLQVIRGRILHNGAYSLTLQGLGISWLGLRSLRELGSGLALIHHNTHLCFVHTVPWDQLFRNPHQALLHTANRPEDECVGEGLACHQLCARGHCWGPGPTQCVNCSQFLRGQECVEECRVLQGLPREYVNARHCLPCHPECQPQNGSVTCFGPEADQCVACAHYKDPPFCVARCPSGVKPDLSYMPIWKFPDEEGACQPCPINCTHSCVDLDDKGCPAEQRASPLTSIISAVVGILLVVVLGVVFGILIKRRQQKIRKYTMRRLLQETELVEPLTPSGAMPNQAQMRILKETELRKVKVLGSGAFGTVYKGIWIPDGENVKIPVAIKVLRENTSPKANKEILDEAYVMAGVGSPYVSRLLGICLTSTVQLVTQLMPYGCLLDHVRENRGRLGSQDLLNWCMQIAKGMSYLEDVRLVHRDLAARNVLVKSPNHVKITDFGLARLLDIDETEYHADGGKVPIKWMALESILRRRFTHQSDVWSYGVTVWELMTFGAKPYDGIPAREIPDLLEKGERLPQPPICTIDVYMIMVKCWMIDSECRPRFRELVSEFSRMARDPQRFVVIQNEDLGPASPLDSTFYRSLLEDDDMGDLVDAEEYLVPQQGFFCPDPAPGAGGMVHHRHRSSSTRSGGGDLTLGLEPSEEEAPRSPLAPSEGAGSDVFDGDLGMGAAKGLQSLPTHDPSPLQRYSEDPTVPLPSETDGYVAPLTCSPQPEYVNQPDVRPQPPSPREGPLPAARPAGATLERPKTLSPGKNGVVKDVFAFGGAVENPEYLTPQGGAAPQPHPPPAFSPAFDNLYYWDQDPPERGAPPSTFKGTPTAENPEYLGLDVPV

[3] = SK-BR-3 cell growth inhibitors, pilot screen, 24 h, human (AID 572;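 active = viability at or below 10% of carrier control in both of two separate runs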;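 note: compound exposure lasted between 18 and 24 h rather than exactly 24 h; 100% = carrier-treated control wells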); conditions: SK-BR-3 viability, CellTiter-Glo luminescence, at 10 µM, stronger effect = lower value
[4] = HUVEC growth inhibition – cell-based, human, primary screen (AID 575;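 active = viability at or below 30% in both replicate assays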;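 note: 100% = median of untreated cell wells with 0.1% DMSO on each plate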); conditions: HUVEC proliferation, CellTiter-Glo luminescence, 72 h; at 10 µM; stronger effect = lower value
[5] = growth inhibitors of H69AR lung tumor, primary screen, human, duplicate replicates (AID 580;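 active = viability at or under a set limit in both replicates, limit being median viability minus 3 SD, cut at about 48% in these data, passing the limit was not always enough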;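 note: 100% = mean luminescence of untreated wells and 0% = no signal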); conditions: H69AR lung tumor cells viability, ATP luminescence, 72 h; at 10 µM; stronger effect = lower value
[6] = reversal of MRP1-mediated doxorubicin resistance, pilot screen, H69AR cells, doxorubicin co-treatment (AID 601;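 active = viability loss from added drug above about 55%, and viability with drug at most 40%, in both replicates, limit read from the data, passing the limit was not always enough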); conditions: CellTiter-Glo, 72 h, at 10 µM; for differential viability (reversal): stronger effect = higher value
[7] = 384-well plate pilot, post-Golgi transport modulator project, inhibition of yeast transport mutant growth (AID 636; in the data active = inhibition above about 31%); conditions: absorbance 615 nm, about 18 h, stronger effect = higher value
[8] = growth suppression of yeast trafficking mutant, preliminary HTS, modulators of trafficking downstream of Golgi apparatus project, 1536-format plate, OD 615 nm (AID 637); conditions: yeast transport mutant growth, absorbance 615 nm, 18 h; stronger effect = higher value
[9] = OD615 S. cerevisiae growth inhibition, permissive medium, pilot counter-assay, permissive growth control for S. cerevisiae lifespan shortening project (AID 705;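 active = growth inhibition above 25% in both replicates, a cutoff set 3 SD above the mean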); conditions: OD615, 24 h, at 10 µM, stronger effect = higher value
[10] = Restrictive medium S. cerevisiae growth inhibition, OD615, pilot screen of yeast lifespan reduction project, restrictive growth control (AID 706;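 active = growth inhibition above a set limit, 3 SD over mean compound inhibition, in both replicates, cut at about 43% in these data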;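 note: modified DeaD lifespan yeast strain shifted to restrictive glucose medium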); conditions: OD615, 48 h, at 10 µM, stronger effect = higher value
[11] = viability gain of MRP-1-high H69AR cells under doxorubicin, pilot screen, MRP-1 activator project, CellTiter-Glo, duplicate (AID 807;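 active = viability increase at or above a cutoff of the median across tested compounds plus 3 SD, cut at about 8.5% in these data, passing the limit was not always enough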;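 note: compound pretreatment 18-22 h then 72 h combined with doxorubicin; 0% = doxorubicin alone and 100% = vehicle without doxorubicin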); conditions: H69AR viability with doxorubicin, CellTiter-Glo luminescence; at 10 µM; stronger effect = higher value
[12] = growth suppression of beta-catenin knockout HCT116, pilot screen, human colon tumor cells (AID 823;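 active = cell viability at or below a set limit in both duplicate runs, the limit being the all-compound median minus 4 SD, cut at about 23% in these data, passing the limit was not always enough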;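 note: 0% = wells killed by 20 µM Hyamine and 100% = untreated DMSO cell wells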); conditions: CellTiter-Glo, 60 h, at 10 µM, stronger effect = lower value
[13] = growth suppression of PTEN-deleted HCT116, pilot screen, cell-based, HCT116 clonal line, CellTiter-Glo (AID 824;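 active = viability at or below 27.92% in each of two runs, the all-compound median minus 4 SD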;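 note: 0% = 20 µM Hyamine control and 100% = vehicle cell control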); conditions: 60 h, at 10 µM, stronger effect = lower value
[14] = inhibitors of the yeast RAM network, pilot screen, dse1pr::URA3 reporter, 5-FOA selection (AID 869;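 active = inhibition over a set limit, the all-compound mean plus 3 SD, in both replicate runs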;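 note: 0% = DMSO wells with no growth and 100% = 10 µM 1-NA-PP1 with full growth; RAM network block rescues cells from 5-FOA so hits raise OD615 growth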); conditions: S. cerevisiae dse1pr::URA3 5-FOA growth, OD615, 2 d; at 10 µM; stronger effect = higher value; strain carries analog-sensitive mutant Cbk1 kinase
[15] = RAM signaling pathway blockade in yeast – S. cerevisiae, Pdr1DBD-CYC8 efflux-inhibited sensitized strain, primary screen (AID 1298;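 active = RAM network inhibition above 8.4% in each of two replicates, 3 SD over the compound average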;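 note: 0% = DMSO untreated cells without growth and 100% = 10 µM 1-NA-PP1 full growth; higher means more yeast growth rescued from 5-FOA killing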); conditions: S. cerevisiae cbk1-as DSE1-URA3 strain, 5-FOA growth OD615, 2 d; at 50 µM; stronger effect = higher value
[16] = H69AR cells + 2 uM doxorubicin, measured here: viability with 2 uM doxorubicin, stronger effect = lower value
[17] = H69AR cells, compound alone cytotoxicity

| Structure (SMILES) | viability [1] [%] | Her2 level [2] | viability [3] | viability [4] | viability [5] | differential viability (reversal) ([6]; H69AR cells + 2 uM doxorubicin) | viability [6, 16] [%] | viability [6, 17] [%] | inhibition [7] | inhibition [8] | growth inhibition [9] | growth inhibition [10] | viability increase [11] | viability [12] | viability [13] | inhibition [14] | RAM network inhibition [15] |
| --- | --- | --- | --- | --- | --- | --- | --- | --- | --- | --- | --- | --- | --- | --- | --- | --- | --- |
| Cc1c(C#N)c2ccccc2n1CC(=O)N1CCc2ccccc2C1 | 102 | 120% (inactive) | 102% (inactive) | 93.5% (inactive) | 94.9% (inactive) | 2.7% (inactive) | 92.2 | 94.9 | 6.67% (inactive) | -3.17% (inactive) | -1.57% (inactive) | -2.33% (inactive) | -3.16% (inactive) | 92.9% (inactive) | 92.7% (inactive) | 2.05% (inactive) | 4.34% (inactive) |
| Cc1ccccc1CSc1nnc(C)c(=O)[nH]1 | 90 | 106% (inactive) | 90% (inactive) | 104% (inactive) | 97.2% (inactive) | 4.72% (inactive) | 92.5 | 97.2 | -3.2% (inactive) | -0.17% (inactive) | -7.61% (inactive) | -2.98% (inactive) | -1.7% (inactive) | 98.8% (inactive) | 99% (inactive) | 0.815% (inactive) | 1.17% (inactive) |
| Cn1nnnc1SCC(=O)Nc1ccccc1-c1ccccc1 | 100 | 110% (inactive) | 100% (inactive) | 99% (inactive) | 91.2% (inactive) | 9.64% (inactive) | 81.6 | 91.2 | -2.44% (inactive) | -1.33% (inactive) | -19.3% (inactive) | -10.2% (inactive) | -0.09% (inactive) | 97.4% (inactive) | 90% (inactive) | 0.31% (inactive) | 0.77% (inactive) |
| Cc1cc(C)nc(NC(=O)c2cnc3sccn3c2=O)n1 | 106 | 88.5% (inactive) | 106% (inactive) | 90.5% (inactive) | 96.5% (inactive) | -8.39% (inactive) | 105 | 96.5 | -4.67% (inactive) | 4.5% (inactive) | -12.5% (inactive) | -10.7% (inactive) | -1.3% (inactive) | 97.7% (inactive) | 98.3% (inactive) | 0.9% (inactive) | 0.52% (inactive) |
| CCCSC1=C(C#N)C(c2cc(OC)ccc2OC)CC(=O)N1 (stereo not given) | 93 | 92% (inactive) | 93% (inactive) | 98.3% (inactive) | 89.1% (inactive) | 5.96% (inactive) | 83.1 | 89.1 | -4.4% (inactive) | -0.33% (inactive) | -0.855% (inactive) | -3.12% (inactive) | -0.44% (inactive) | 92.5% (inactive) | 92.9% (inactive) | 1.42% (inactive) | 0.78% (inactive) |
| CC1=C(C(=O)OC2CCCC2)C(c2ccc(C)o2)C2=C(CC(c3cccs3)CC2=O)N1 (stereo not given) | 148 | 108% (inactive) | 148% (inactive) | 75.1% (inactive) | 74.8% (inactive) | 13.3% (inactive) | 61.5 | 74.8 | -1.17% (inactive) | -11% (inactive) | -3.79% (inactive) | -19.9% (inactive) | -4.36% (inactive) | 46.3% (inactive) | 58.9% (inactive) | 1.68% (inactive) | 2.7% (inactive) |
| O=c1c2ccccc2nc(SCc2nc(-c3ccccc3)no2)n1-c1ccc(F)cc1 | 90.5 | 98% (inactive) | 90.5% (inactive) | 79.7% (inactive) | 89.7% (inactive) | -5.78% (inactive) | 95.5 | 89.7 | -5.73% (inactive) | 2.17% (inactive) | 2.33% (inactive) | -3.72% (inactive) | -1.52% (inactive) | 72.2% (inactive) | 68.6% (inactive) | 1.77% (inactive) | 8.86% (inactive) |
| CC(=O)Nc1cccc(NC(=O)CSc2nn3c(=O)c(C)nnc3s2)c1 | 100 | 91% (inactive) | 100% (inactive) | 76.8% (inactive) | 90.8% (inactive) | 15.5% (inactive) | 75.3 | 90.8 | -5.73% (inactive) | -4.33% (inactive) | -3.39% (inactive) | -16% (inactive) | 0.35% (inactive) | 110% (inactive) | 103% (inactive) | 1.29% (inactive) | 4.27% (inactive) |
| CCC(C)NC(=O)CS(=O)(=O)Cc1nc(-c2cccc(OC)c2)oc1C (stereo not given) | 80.5 | 98% (inactive) | 80.5% (inactive) | 97.6% (inactive) | 91.4% (inactive) | -8.61% (inactive) | 100 | 91.4 | -2% (inactive) | -0.66% (inactive) | 3.02% (inactive) | 9.5% (inactive) | 0.02% (inactive) | 91.9% (inactive) | 93.5% (inactive) | 0.02% (inactive) | 3.92% (inactive) |
| O=C(c1ccc(CSCc2ccccc2F)o1)N1CCN(c2ccc(N3CCOCC3)nn2)CC1 | 84.5 | 76% (inactive) | 84.5% (inactive) | 54.7% (inactive) | 79.7% (inactive) | -5.4% (inactive) | 85 | 79.7 | 0.9% (inactive) | -0.17% (inactive) | 1.75% (inactive) | 17.4% (inactive) | -4.06% (inactive) | 83.6% (inactive) | 89.7% (inactive) | 1.54% (inactive) | 2.93% (inactive) |

From PubChem BioAssay
